Assay outcomes: PubChem, National Center for Advancing Translational Sciences (NCATS)
Most compounds without a hit are left out; they make up all but 7.5% or so of the library.
SMN2 splice up: enhancers of SMN2 splice variant expression; AID 1458; HEK293 SMN2-luciferase splicing reporter, luminescence, 30-36 h; hit rate 2.8% among 210,000; Potency, µM (highest dose often 46.1 µM), inactives show at the top dose activity change, positive = activation, most hits filed as activators; also: % of control where 0% means no effect; nearly all actives have a fitted effect of over 55% in size
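HEK293 cells carry an SMN2 minigene-luciferase reporter in which exon 7 inclusion puts luciferase in frame. Cells were seeded at 2000 cells/well, attached for 10-12 hours, then exposed to compounds for 30-36 hours at 37C before ONE-Glo luminescence.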
ELG1 genotoxic: inducers of genotoxicity in HEK293T ELG1-luciferase cells. HEK293T ELG1-luciferase reporter, luminescence, 16 h. Potency, µM (doses to about 46 µM), for the others: at the top dose activity change, positive = activation, most hits filed as activators. hit rate 1.3% among 330,000. AID 504466; also: % of control where 0% means no effect; nearly all actives have a fitted effect of over 60% in size
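Step 1: seed 2,000 HEK293T ELG1-luciferase cells per well. Step 2: add compound or DMSO, incubate 16 hr at 37 °C. Step 3: ONE-Glo, 30 min at room temperature, read luminescence.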
NPC1 prom act: activators of NPC1 promoter. Huh7 NPC1 promoter luciferase reporter, 24 h. Potency, µM (highest dose often 9.22 µM), for the others: at the top dose activation, most hits filed as activators. hit rate 2.4% among 320,000. AID 485313; also: % of control where 0% means no effect; nearly all actives have a fitted effect of over 60% in size
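Huh7 reporter cells (NPC1 promoter driving luciferase) are dosed with compound for 24 h at 37 °C, 5% CO2; luciferase detection reagent is then added and luminescence measured after 10 min at ambient temperature.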
FLuc counter: inhibits or activates purified firefly luciferase, miR-21 counter-screen; purified FLuc, Km substrates, luminescence inhibition; Potency, µM (doses to about 57.5 µM), for the others: at the top dose activity change, negative = inhibition, actives largely listed as inhibitors; hit rate 6.9% among 360,000; AID 588342;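 also: plate controls were vehicle for no effect and reference inhibitor for full effect; nearly all actives have a fitted effect of over 55% in size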
Target sequence (P08659 whole entry, looked up): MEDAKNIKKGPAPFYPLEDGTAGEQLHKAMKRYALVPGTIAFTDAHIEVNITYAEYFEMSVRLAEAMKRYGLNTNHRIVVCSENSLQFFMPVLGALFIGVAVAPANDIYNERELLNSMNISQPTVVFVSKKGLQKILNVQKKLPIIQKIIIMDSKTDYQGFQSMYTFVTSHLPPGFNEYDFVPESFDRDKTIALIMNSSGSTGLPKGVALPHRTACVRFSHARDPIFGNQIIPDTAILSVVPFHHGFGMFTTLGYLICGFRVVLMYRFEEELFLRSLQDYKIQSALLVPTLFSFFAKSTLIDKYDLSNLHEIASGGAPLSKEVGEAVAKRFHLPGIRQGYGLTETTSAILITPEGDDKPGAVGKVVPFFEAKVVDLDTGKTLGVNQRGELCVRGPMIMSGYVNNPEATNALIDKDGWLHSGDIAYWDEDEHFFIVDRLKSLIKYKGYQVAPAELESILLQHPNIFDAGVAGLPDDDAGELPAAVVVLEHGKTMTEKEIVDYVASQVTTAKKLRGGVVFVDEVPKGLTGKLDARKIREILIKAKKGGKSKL
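Purified P. pyralis luciferase, 10 nM final, with Km-level 10 uM D-luciferin and 10 uM ATP in 50 mM Tris acetate pH 7.5, 10 mM Mg acetate, 0.01% Tween-20, 0.05% BSA; 6-point qHTS titration about 60 µM downward; luminescence read.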
Rab9 prom act: activators of Rab9 promoter | hit rate 2.8% among 320,000 | Potency, µM (series often up to 9.22 µM), without a hit: at the highest dose activation, negative = inhibition, actives largely listed as activators | AID 485297 | Huh7 Rab9 promoter-luciferase reporter, luminescence, 24 h; also: % of control where 0% means no effect; nearly all actives have a fitted effect of over 60% in size
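Huh7 reporter line, Rab9 promoter upstream of luciferase. Compound exposure 24 h at 37 °C in reduced-serum medium with 10% FBS. Read-out: luminescence.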
The depositor's hits bear a star; [ ] = another dose, or the depositor's remark. Calls follow the shape of the dose curve; as a rule, active = well fitted curve in the direction sought with a large enough effect; inconclusive = small, poorly fitted or top-dose-only effect, or another doubt; inactive = no such curve, though single readings can be large; an effect the other way counts as inactive or inconclusive. Potency is read from the fitted curve at half-maximal effect.

What do the screens show for `Cc1nc(CNS(=O)(=O)c2cc(F)ccc2F)cs1`?
SMN2 splice up: inconclusive; ELG1 genotoxic: -0.4%; NPC1 prom act: 1.8%; FLuc counter: 7.0%; Rab9 prom act: -4.1%

What do the screens show for `NS(=O)(=O)c1ccc(Nc2nc(-c3ccc(F)cc3)cs2)cc1`?
SMN2 splice up: -51.7%; ELG1 genotoxic: -5.9%; NPC1 prom act: -2.8%; FLuc counter: 3.8%; Rab9 prom act: -2.5%

How did O=C(NCc1ccccn1)Nc1cc(Cl)cc(Cl)c1 do in these assays?
ELG1 genotoxic: -1.3%; NPC1 prom act: -1.0%; FLuc counter: 1.6%; Rab9 prom act: 2.4%

How did COc1cccc(NC(=O)CSc2nc3ccccc3nc2N2CCOCC2)c1 do in these assays?
SMN2 splice up: 3.98µM*; ELG1 genotoxic: -4.6%; NPC1 prom act: -4.5%; FLuc counter: -14.7%; Rab9 prom act: 7.2%

How did O=C1CCCCCN1Cc1nnc(SCc2nc3ccccc3s2)n1-c1ccccn1 do in these assays?
SMN2 splice up: -32.4%; ELG1 genotoxic: inconclusive; NPC1 prom act: 18.3%; FLuc counter: 7.57µM*; Rab9 prom act: inconclusive

How did CCc1ccc(NC(=O)c2ccc3c(c2)N(Cc2ccc(C)cc2)CCS3)cc1 do in these assays?
SMN2 splice up: 25.1µM*; FLuc counter: inconclusive

What do the screens show for `COc1cccc(OCC(=O)NC2CCCCC2)c1`?
SMN2 splice up: inconclusive; ELG1 genotoxic: 3.5%; NPC1 prom act: -4.9%; FLuc counter: -2.7%; Rab9 prom act: 2.1%

How did COc1ccc(-c2nnc(SCC(=O)N3CCOCC3)o2)cc1 do in these assays?
SMN2 splice up: 14.1µM*; ELG1 genotoxic: 20.6µM*; NPC1 prom act: inconclusive; FLuc counter: 21.3µM*; Rab9 prom act: 4.47µM*

Results for COc1cccc2cc(-c3nc4ccccc4[nH]3)c(=O)oc12 ?
ELG1 genotoxic: inconclusive; NPC1 prom act: 1.41µM*; FLuc counter: 1.69µM*; Rab9 prom act: 2.24µM*

What do the screens show for `CC(=O)c1ccc(S(=O)(=O)Nc2cccc(-c3ccc(N4CCOCC4)nn3)c2)cc1`?
ELG1 genotoxic: 1.8%; NPC1 prom act: inconclusive; FLuc counter: 2.69µM*; Rab9 prom act: inconclusive

Results for CCCSc1nsc(NC(=O)CC)n1 ?
ELG1 genotoxic: inconclusive; NPC1 prom act: 0.282µM*; FLuc counter: 0.675µM*; Rab9 prom act: 0.112µM*

Results for COc1cc(NC(=O)c2cccs2)c(C(=O)OCC(=O)c2cc(C)n(-c3ccc(F)cc3)c2C)cc1OC ?
SMN2 splice up: -9.3%; ELG1 genotoxic: 8.0%; NPC1 prom act: -0.4%; FLuc counter: 9.53µM*; Rab9 prom act: -0.4%

What do the screens show for `CCOC(=O)C(C)/C(C)=N/NC(=O)c1cc2ccccc2cc1O` (centres undefined)?
SMN2 splice up: inconclusive; ELG1 genotoxic: 0.6%; NPC1 prom act: 0.2%; FLuc counter: inconclusive; Rab9 prom act: 1.7%

Results for Cc1ccc(Cn2ccc(NC(=O)c3noc4c3CCCCC4)n2)cc1 ?
SMN2 splice up: -32.0%; ELG1 genotoxic: 2.0%; NPC1 prom act: 16.3%; FLuc counter: inconclusive; Rab9 prom act: 0.7%

Results for c1csc(-c2nc(NCC3CCCO3)c3ccccc3n2)c1 (centres undefined) ?
ELG1 genotoxic: -13.9%; NPC1 prom act: -4.2%; FLuc counter: -0.6%; Rab9 prom act: -6.7%

How did COc1ccc(/C=C/C(=O)O/N=C(\N)c2ccccc2)cc1OC do in these assays?
SMN2 splice up: inconclusive; ELG1 genotoxic: inconclusive; NPC1 prom act: inconclusive; FLuc counter: 16.9µM*; Rab9 prom act: inconclusive

What do the screens show for `Cc1cc(C(=O)CSc2cccc[n+]2[O-])c(C)n1-c1ccccc1`?
SMN2 splice up: 1µM*; ELG1 genotoxic: inconclusive; NPC1 prom act: 0.447µM*; FLuc counter: 1.69µM*; Rab9 prom act: 0.447µM*

How did CN1C(=O)/C(=C/c2ccc(C(F)(F)F)cc2)Sc2ccc(C(=O)N3CCN(c4ccccn4)CC3)cc21 do in these assays?
ELG1 genotoxic: -12.3%; NPC1 prom act: -6.4%; FLuc counter: 8.49µM*; Rab9 prom act: -6.3%

Results for CC(=O)c1c(OCC(=O)O)ccc2c(C)cc(=O)oc12 ?
SMN2 splice up: 1.0%; FLuc counter: -1.0%

What do the screens show for `COc1ccc2c(c1OC)C(=O)N(c1nccs1)C2`?
SMN2 splice up: 12.6µM*; ELG1 genotoxic: 18.4µM*; NPC1 prom act: inconclusive; FLuc counter: 15.1µM*; Rab9 prom act: inconclusive
